Results: PubChem BioAssay (EPA / NIEHS)
Active and inactive are the calls of the source. How the source made its calls: active means hit-call score of the fitted dose curve at least 0.9, where 1 is the maximum; inactive means score below 0.9.

Assay: ATG_TGFb_CIS: Attagene CIS-FACTORIAL HepG2 Assay for human Transforming Growth Factor (TGF) (AID 2282967)
Details: HepG2 Attagene CIS TGFb reporter, mRNA transcription; actives raise or lower the signal
Protocol: ATG_CIS is a cell-based, multiplexed-readout assay that uses HepG2, a human liver cell line, with measurements taken at 24 hours after chemical dosing in a 24-well plate.ATG_TGFb_CIS is one of 52 assay component(s) measured or calculated from the ATG_CIS assay. It is designed to make measurements of mRNA induction, a form of inducible reporter, as detected with fluorescence intensity signals by Reverse transcription polymerase chain reaction (RT-PCR) and Capillary electrophoresis technology.Data from the assay component ATG_TGFb_CIS was analyzed into 1 assay endpoint. This assay endpoint, ATG_TGFb_CIS, was analyzed with bidirectional fitting relative to DMSO as the negative control and baseline of activity. Using a type of inducible reporter, measures of mRNA for gain or loss-of-signal activity can be used to understand the reporter gene at the transcription factor-level as they relate to the gene TGFB1. Furthermore, this assay endpoint can be referred to as a primary readout, because this assay has produced multiple assay endpoints where this one serves a reporter gene function. To generalize the intended target to other relatable targets, this assay endpoint is annotated to the growth factor intended target family, where the subfamily is transforming growth factor beta.
Human liver HepG2 cells are transiently transfected with multiple reporter transcription units (MRTUs) in 6-well plates using FuGene 6 reagent (Roche; 3 ml FuGene/1 mg DNA). The MRTU constructs are regulated by a cis-regulating element (promoter). […] A major difference between the CIS and TRANS system is that in CIS activities of endogenous TFs are measured, whereas the TRANS assay evaluates changes in activities of exogenous, chimeric NR-Gal4 proteins. […] At the end of 24 hour incubation, total RNA was isolated using TriZol reagent (Invitrogen). The isolated RNA is then reverse-transcribed using oligo(dT) primer and Mo-MLV reverse transcriptase (Invitrogen) with DNAse I (Ambion) treatment for 30 min. The one-tenth of the produced cDNA was amplified by PCR using Taq DNA polymerase (Invitrogen) and two reporter sequence-specific primers. The PCR products were fluorescently labeled by primer extension with 6-arboxyfluorescein (6-FAM) 5'-labeled reporter sequence-specific primer (2 min at 95 C, 20 s at 68 C and 10 min at 72 C) and these products were digested with 5U of HpaI (New England Biolabs) for 2h at 37 C. The fragments were purified using Qiaquick PCR columns (Qiagen), analyzed on an ABI 3130xL genetic analyzer (Applied Biosystems) with peak positions identified by using a set of X-rhodamine (ROX)-labeled MapMarker1000 molecular weight standards (BioVentures). The raw capillary electrophoresis data was processed using Attagraph software (Attagene).
With `Cc1ccc(C(C)C)c(O)c1` the outcome was “inactive”.
For `Clc1cc(Cl)c(Cl)cc1Cl`, the outcome was “inactive”.
In the case of `Cc1oc(-c2ccccc2)nc1CCOc1cccc2c1ccn2CCC(=O)O`, the outcome is reported as “inactive”.
In the case of `CCOc1ccc2c(c1)C(C)=CC(C)(C)N2`, the AC50 is reported as 151 µM (active).
In the case of `Cc1cc(=O)[nH]c(=S)[nH]1`, the outcome is reported as “inactive”.
For `Cc1ccccc1Cl`, the outcome was “inactive”.
With `CNCc1cc(F)ccc1Oc1ccc(Cl)c(Cl)c1` the outcome was “inactive”.
For `COc1cccc2c1C(=O)c1c(O)c3c(c(O)c1C2=O)C[C@@](O)(C(=O)CO)C[C@@H]3O[C@H]1C[C@H](N)[C@H](O)[C@H](C)O1`, the outcome was “inactive”.
For `CCCCCCCCCCO`, the outcome was “inactive”.
With `CCc1c(C(=O)NN2CCCCC2)nn(-c2ccc(Cl)cc2Cl)c1-c1ccc(Br)cc1` the outcome was “inactive”.
In the case of `C=CCOC(=O)c1ccccc1C(=O)OCC=C`, the outcome is reported as “inactive”.
In the case of `O=C(O)Cc1ccccc1Nc1c(Cl)cccc1Cl`, the outcome is reported as “inactive”.
In the case of `CCOC(=O)C(C)(C)Oc1ccc(Cl)cc1`, the outcome is reported as “inactive”.
For `CCCCCCCCCCCCCO`, the outcome was “inactive”.
With `Cc1ccc(N(C)C)cc1` the outcome was “inactive”.
For `CN1CCN(Cc2cc(-c3ccc4[nH]c(=O)oc4c3)co2)[C@@H](c2ccc(F)cc2)C1`, the outcome was “inactive”.
In the case of `CC1(C)CC(N=C=O)CC(C)(CN=C=O)C1` (stereo not given), the outcome is reported as “inactive”.
With `COc1ccc(S(=O)(=O)N2C(=O)[C@@](c3ccccc3OC)(N3C[C@H](O)C[C@H]3C(=O)N(C)C)c3cc(Cl)ccc32)c(OC)c1` the AC50 was 145 µM (active).
With `COCCOCCOC` the outcome was “inactive”.
With `COc1cc(-c2nc(NC(=O)c3cc4cc(C)cc(C)c4n3CC(=O)O)sc2CCC2CCCCC2)c(OC)cc1Cl` the AC50 was 26 µM (active).
With `NCC1(Cc2noc(=O)[nH]2)CCCCC1` the outcome was “inactive”.
In the case of `O=c1c(O)c(-c2ccc(O)c(O)c2)oc2cc(O)cc(O)c12`, the outcome is reported as “inactive”.
For `CC(C)(C)c1cc(O)c(C(C)(C)C)cc1O`, the outcome was “inactive”.
With `CCCCc1ccc2c(n1)[C@@H](c1ccc(OC)cc1C[C@H](C)C(=O)O)[C@H](C(=O)O)[C@H]2c1ccc2c(c1)OCO2` the outcome was “inactive”.
With `C[C@]12C=CC(=O)C=C1CC[C@@H]1[C@@H]2C(=O)C[C@@]2(C)[C@H]1CC[C@]2(O)C(=O)CO` the outcome was “inactive”.
For `CC1(C)NC(=O)NC1=O`, the outcome was “inactive”.
For `Cc1nc(C)nc(N2C[C@@H](C)N(c3ccnc([C@@H](C)O)n3)[C@@H](C)C2)n1`, the outcome was “inactive”.
For `Cc1cccc([N+](=O)[O-])c1C`, the outcome was “inactive”.
With `Cc1c(C(=O)O)c(O)cc2c1C(=O)c1c(O)c([C@@H]3O[C@H](CO)[C@@H](O)[C@H](O)[C@H]3O)c(O)c(O)c1C2=O` the outcome was “inactive”.
For `CCCCCCC(=O)OCC`, the outcome was “inactive”.
For `O=[N+]([O-])C(CO)(CO)CO`, the outcome was “inactive”.
With `Nc1ccc(S(=O)(=O)c2ccc(N)cc2)cc1` the outcome was “inactive”.
For `COc1cc(C=O)ccc1O`, the outcome was “inactive”.
For `NC(=O)Cn1c(=O)cc(CCN2CCN(c3nccc4sccc34)CC2)c2ccc(F)cc21`, the outcome was “inactive”.
With `CC1=C(/C=C/C(C)=C/C=C/C(C)=C/CO)C(C)(C)CCC1` the outcome was “inactive”.
In the case of `O=C(O)CCCCC(=O)O`, the outcome is reported as “inactive”.
In the case of `CNC(=O)[C@H]1O[C@@H](n2cnc3c(NCc4cc(Cl)ccc4OCc4cc(C)no4)ncnc32)[C@H](O)[C@@H]1N`, the outcome is reported as “inactive”.
With `Oc1ccc2c(c1)OC[C@@H](N1CCC(O)(c3ccc(F)cc3)CC1)[C@H]2O` the AC50 was 64.6 µM (active).
With `Cc1ccc(C)c(C)c1` the outcome was “inactive”.
For `C[Si]1(C)O[Si](C)(C)O[Si](C)(C)O[Si](C)(C)O1`, the outcome was “inactive”.
